{"source": "PubChem BioAssay AID896", "about": "(National Center for Advancing Translational Sciences (NCATS), 2007)", "note": "Some of the results follow. Results filed as inconclusive are left out."}
{"assay": "Confirmation Concentration-Response Assay for Allosteric/Competitive Inhibitors of Caspase-1", "conditions": "purified caspase-1, fluorogenic substrate cleavage; compound fluorescence baseline read; at 57.5 µM", "excerpt": "NIH Molecular Libraries Screening Centers Network [MLSCN]\nNIH Chemical Genomics Center [NCGC]\nPI Name: Dr. James Wells,\nDr. Enrique Perez-Paya, Dr.Janice Williams, Dr. Dennis Wolan, a person\nThe caspases (Cysteine Aspartyl Protease) comprise a related family of 14 dimeric proteases that are critical mediators of apoptosis (programmed cell death) and inflammation. The caspases represent an important class of drug targets for stroke, ischemia, cancer and inflammatory diseases. […] One goal of this project was to identify compounds that act as allosteric inhibitors via stabilizing the procaspase form of the enzyme. […]\nThe biochemical assay was configured using purified caspase 1 at a high enzyme concentration to promote formation of the homodimers and thus facilitate the identification of allosteric inhibitors. […] After initiation of the assay with substrate the plates were rapidly read using an automated robotic system (Kalypsys, Inc.) to maintain consistent timing. […] Product formation was also measured after 1 hour. […]\nCaspase 1 was prepared in buffer (50 mM HEPES pH 7.5, 50 mM KCl, 200 mM NaCl, 10 mM DTT, 0.1% CHAPS) at a concentration of 66.6 nM and 3 uL was dispensed to all wells using black solid Kalypsys 1536-well plates. […] The plates were then exposed using 405 nm excitation/520 nm emission filters for 4 sec and read at 20 sec intervals for 3 min. […]", "units": {"baseline fluorescence": "%"}}
{"smiles": "Cc1nc2c(C(=O)NCc3ccc4c(c3)OCO4)c[nH]n2c(=O)c1Cc1ccccc1F", "baseline fluorescence": -1.24}
